# D1 PAM: potentiators of human D1 dopamine receptor. P21728. HEK293 TREx D1 cells, calcium flux, dopamine EC20 potentiation. potentiation, % at 10 µM. 0.036% of 360,000 active; in the data active = potentiation above about 30%; also: 0% is about no effect
# TRHR enhancer: allosterically enhances the human TRH receptor; enhancement, % at 2 µM; P34981; 0.66% of 360,000 active; TRHR cells, fluo-8 calcium fluorescence, EC20 TRH enhancement; in the data active = enhancement above about 30%; also: 0% is about no effect
# Target sequence (P34981 whole entry, looked up): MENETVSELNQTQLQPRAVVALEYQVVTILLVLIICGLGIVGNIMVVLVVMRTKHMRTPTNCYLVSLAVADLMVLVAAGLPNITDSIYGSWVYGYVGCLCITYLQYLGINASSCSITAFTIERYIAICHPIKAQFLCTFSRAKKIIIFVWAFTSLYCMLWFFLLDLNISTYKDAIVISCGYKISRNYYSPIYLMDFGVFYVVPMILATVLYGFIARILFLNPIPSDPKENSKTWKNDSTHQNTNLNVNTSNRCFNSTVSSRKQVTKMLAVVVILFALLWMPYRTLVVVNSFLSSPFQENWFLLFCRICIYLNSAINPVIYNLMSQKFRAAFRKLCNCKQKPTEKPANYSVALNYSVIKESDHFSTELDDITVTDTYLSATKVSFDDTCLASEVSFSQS
#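 TRHR-expressing cells loaded with fluo-8 calcium dye were read kinetically (ex 480/em 530) during compound addition, then stimulated with an EC20 of TRH (10 nM final). Enhancement of the Gq-mediated intracellular calcium response was scored.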
# D1 agonist: human D1 receptor agonism | 1% of 360,000 active | HEK293 T-REx D1 cells, calcium flux, agonist mode | AID 504660 | activation, % at 2 µM; also: 0% is about no effect
#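 Tetracycline-induced HEK293 TREx D1 cells, force-coupled to calcium signalling, were dye-loaded with a no-wash calcium kit. Compound was pin-added after a 10 s baseline. Fluorescence was read kinetically at 1 cycle/s for 180 s, with calcium rises flagged as agonism.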
# TRHR ag: TRH receptor (human) agonism | TRHR cells, calcium flux fluo-8, FDSS agonist mode | activation, % at 2 µM | 0.18% of 360,000 active; also: 0% is about no effect
#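 TRHR-expressing cells loaded with fluo-8 calcium dye; 23 nL library compound pin-transferred, kinetic FDSS fluorescence (Ex 480/Em 530) recorded about 180 s for agonist-induced calcium release, before a 10 nM TRH EC20 addition for potentiator mode.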
# D1 antag: human D1 dopamine receptor antagonism | P21728 | HEK293 TREx D1 cells, calcium flux, dopamine EC80; hits give low values | activity change, negative = inhibition, % at 10 µM | 3.2% of 360,000 active; in the data active = activity change below about -30%; also: % is scaled to controls: 0 for no effect and ±100 for the full control effect
#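 Kinetic fluorescence of a calcium dye serves as the read-out. D1-expressing Hek293 Trex cells, induced overnight at 30 C, are exposed to compound for 180 s before an EC80 dopamine addition, then read 180 s further.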
# Active calls of the source: *; x = no result given; ! = a repeat was not active. This is a sample that favours compounds with a hit; in the whole collection about 4.7% have one here. Rule as the data show it, unless noted: active = activation above about 30%; inactive = the rest.
SMILES,D1 PAM,TRHR enhancer,D1 agonist,TRHR ag,D1 antag
O=C(/C=C/c1ccccc1)NCCSCc1ccccc1Cl,-4,-8,14,1,-32*
OC(CNCCc1ccccc1)COc1ccc(OCC(O)CNCCc2ccccc2)cc1 (stereo unspecified),-1,9,34*,4,-3
CN(C)c1ccc(CNC(=O)c2cc(S(=O)(=O)N3CCCC3)cn2C)cc1,-6,2,8,0,-12
COc1ccc(C(=O)c2cn(Cc3ccccc3)c3ccccc3c2=O)cc1OC,0,48*,1,0,-33*
CCOc1ccc(CCNC(=O)CCc2cn(Cc3ccc(C)cc3)c3ccccc23)cc1,-7,-2,12,1,1
Cc1ccc([N+](=O)[O-])cc1S(=O)(=O)N1CCn2cccc2C1c1ccccc1F (stereo unspecified),-2,-2,-2,0,x
CC(=O)c1ccc(NC(=O)C2(c3ccccc3)CC2(Cl)Cl)cc1 (stereo unspecified),0,2,38*,6,5
COc1cccc(Cc2nc3ccccc3nc2SCC(=O)NCCc2ccccc2)c1,-4,-3,16,1,4
COc1cc2c(cc1OC)[C@@H]1Cc3ccc(OC)c(OC)c3CN1CC2,-6,-3,2,1,-53*
COc1ccc(CNC(=O)CN2C(=O)CCCc3ccccc32)cc1,0,7,0,0,-2
CCCCCC(=O)N1CC2(CC(c3cccc(NC(=O)CC(c4ccccc4)c4ccccc4)c3)=NO2)C[C@@H]1C(N)=O (stereo partly specified),-4,-3,9,1,-47*
Cc1ccc(N(C)C(=O)c2cnc(N3CCOCC3)c3ccccc23)cc1C,-1,4,0,0,-37*
Cc1cccc(NC(=O)c2cc(S(=O)(=O)NCCc3ccccc3)ccc2F)c1C,3,0,-4,-1,-6
O=S(=O)(c1cccc(F)c1)N1CCC(Oc2ccc(-n3cnnn3)cc2)CC1,1,-2,11,4,-30*
CC(=O)N1CCCc2cc(S(=O)(=O)N3CCCC(C(=O)NCc4ccccc4Cl)C3)ccc21 (stereo unspecified),-9,-5,1,1,-42*!
O=C(COC(=O)c1cccnc1Cl)NCCCc1ccccc1,-4,-6,2,-1,-3
COc1ccccc1OCC(=O)/C=C1/N(C)c2ccccc2C1(C)C,-8,1,32*,0,-49*
CCOC(=O)c1sc(NC(=O)CSc2nc3c(cc2C#N)CCCCCC3)c(C#N)c1C,-1,-9,42*,16,9
CN(C)c1ccc(CNC(=O)c2sc3ncccc3c2-n2cccc2)cc1,0,4,1,-1,-5
O=S(=O)(c1ccc(Cl)cc1)N(Cc1ccccn1)Cc1ccccn1,-3,-5,3,-1,3
CCOc1ccc(-n2c(SCC(=O)c3ccccc3)nc3c([nH]c4ccccc43)c2=O)cc1,2,2,1,0,10
CN1/C(=C\C=O)C(C)(C)c2ccccc21,-4,-2,0,-1,5
CCOC(=O)Cc1csc(NC(=O)CSc2ncnc3c2cnn3-c2ccccc2Cl)n1,-6,-1,11,0,-78*
O=C(CNC(=O)c1ccccc1)NCC(=O)OCC(=O)c1ccc(F)cc1,6,5,2,0,3
COc1cc2c(cc1OC)C1Cc3ccc(OC)c(OC)c3CN1CC2 (stereo unspecified),-14,1,0,0,-74*
SMILES,D1 PAM,TRHR enhancer,D1 agonist,TRHR ag,D1 antag
Cc1cccc(C(=O)NC(=S)NNC(=O)c2cccs2)c1,-5,-10,213*,42*,-18
Cc1c2ccccc2nc2c(F)c(N(C)C)c(F)c(F)c12,-4,4,62*,40*,-5
CC1=NN(c2cccc([N+](=O)[O-])c2)C(=O)C1,-2,-6,43*,1,-10
CCn1cc(S(=O)(=O)c2cccc(Cl)c2)c(=O)c2cc(F)c(N3CCN(c4ccccc4)CC3)cc21,-2,6,0,1,-6
CCOc1ccccc1OCCn1nc2ccccc2n1,1,-4,4,0,6
Cc1ccc(S(=O)(=O)c2nnn3c2nc(NCc2ccc4c(c2)OCO4)c2sccc23)cc1C,-2,-3,4,1,2
CCOC(=O)c1cn(-c2ccc([N+](=O)[O-])cc2)c2cc(Cl)c([N+](=O)[O-])cc2c1=O,-4,0,2,0,-42*
O=C(CSc1ccc(-c2ccccn2)nn1)NCc1ccc(Cl)cc1,-1,32*,-3,-1,2
O=S(=O)(c1ccccc1)N1CCN=C1SCc1cccnc1,3,5,-1,0,-9
O=c1[nH]c(SCc2ccc(F)cc2)nc2c1CCCC2,3,-2,3,0,-3
S=C(Nc1ccc(Cl)cc1)NC1CC2CCCC(C1)N2C1CC1 (stereo unspecified),7,1,135*,0,-41*
O=C(CSc1nccn1Cc1ccco1)Nc1cc(C(F)(F)F)ccc1Cl,-3,-2,6,0,7
CCOC(=O)C1CCN(c2nc3ccccc3nc2C(C#N)C(=O)NCCc2ccccc2)CC1 (stereo unspecified),-1,-9,0,3,-30*
Cc1nc2ccccc2c(N)c1C(=O)/C=C/c1ccccc1,-6,-7,25,1,-32*
O=C(NCc1ccc(F)cc1)c1ccc2c(c1)N(Cc1c(F)cccc1Cl)C(=O)CS2,-1,-7,6,1,-13
COc1cccc(CNc2nnnn2C)c1OC,-4,-1,-2,0,19

# Bioassay records from PubChem BioAssay.
